In PubChem BioAssay:
For some of these results: Results with a measured potency or affinity are listed apart. Activity calls are given as the source filed them.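 The calls were made as follows, unless noted: active = calcium signal rise above buffer-control mean plus 5 SD in both duplicates, and also a hit in the primary screen; inactive = the rest.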

Tests used:
[1] = test system: TRPC4 beta (transient receptor potential cation channel C4), mouse; assay: activators of mouse TRPC4 channel, confirmation, cell-based, Fluo4 calcium, HEK293 TRPC4beta/mu-opioid, duplicates, 10 µM (AID 2426;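 active = fluorescence ratio normalized to control raised more than 50% in primary screen plus both repeat runs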;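 as to activation: percent rise of integrated ratio over buffer wells lacking compound which define 0%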); details: Fluo4 calcium fluorescence, at 10 µM; hits give high values
[2] = test system: transient receptor potential cation channel C4 beta (TRPC4), mouse; assay: activators of mouse TRPC4 channel, confirmation, cell-based, second round, Fluo4, HEK293 TRPC4beta/mu-opioid, 1 µM (AID 2461;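 active = primary screen active and over 50% activation in each of two duplicate runs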;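 as to activation: 0% = wells without test compound as baseline of integrated fluorescence ratio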); details: Fluo4 calcium fluorescence, at 1 µM; hits give high values
[3] = test system: TRPC4 (transient receptor potential cation channel C4 beta), mouse; assay: positive allosteric modulators of mouse TRPC4, confirmation, cell-based, second round, Fluo-4, HEK293 TRPC4beta/mu-opioid, 1 µM (AID 2554;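 active = primary screen hit whose fluorescence ratio, in both repeats, exceeds the weak agonist control mean by 3 SD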); details: DAMGO EC20, Fluo-4 calcium flux, at 1 µM; hits give high values
[4] = test system: TRPC4 beta (transient receptor potential cation channel C4), mouse; assay: positive allosteric modulators of mouse TRPC4, confirmation, cell-based, Fluo-4, HEK293 TRPC4beta/mu-opioid (AID 2555;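 active = primary screen hit whose calcium fluorescence ratio, in both repeats, exceeds the weak agonist control mean by 3 SD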); details: DAMGO EC20, Fluo-4 calcium flux, at 10 µM; hits give high values
[5] = target: Short transient receptor potential channel 4 (Mus musculus) (UniProt Q9QUQ5); assay: inhibitors of mouse TRPC4 channel, confirmation, cell-based, Fluo4, HEK293 TRPC4beta/mu-opioid (AID 2636;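 active = calcium signal cut by more than 3 SD below the full-agonist control yet still positive, in both repeats and the earlier primary screen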); details: DAMGO, Fluo4 calcium flux, at 10 µM; hits give high values
Chain of Short transient receptor potential channel 4 (Mus musculus) (Q9QUQ5 whole entry, looked up): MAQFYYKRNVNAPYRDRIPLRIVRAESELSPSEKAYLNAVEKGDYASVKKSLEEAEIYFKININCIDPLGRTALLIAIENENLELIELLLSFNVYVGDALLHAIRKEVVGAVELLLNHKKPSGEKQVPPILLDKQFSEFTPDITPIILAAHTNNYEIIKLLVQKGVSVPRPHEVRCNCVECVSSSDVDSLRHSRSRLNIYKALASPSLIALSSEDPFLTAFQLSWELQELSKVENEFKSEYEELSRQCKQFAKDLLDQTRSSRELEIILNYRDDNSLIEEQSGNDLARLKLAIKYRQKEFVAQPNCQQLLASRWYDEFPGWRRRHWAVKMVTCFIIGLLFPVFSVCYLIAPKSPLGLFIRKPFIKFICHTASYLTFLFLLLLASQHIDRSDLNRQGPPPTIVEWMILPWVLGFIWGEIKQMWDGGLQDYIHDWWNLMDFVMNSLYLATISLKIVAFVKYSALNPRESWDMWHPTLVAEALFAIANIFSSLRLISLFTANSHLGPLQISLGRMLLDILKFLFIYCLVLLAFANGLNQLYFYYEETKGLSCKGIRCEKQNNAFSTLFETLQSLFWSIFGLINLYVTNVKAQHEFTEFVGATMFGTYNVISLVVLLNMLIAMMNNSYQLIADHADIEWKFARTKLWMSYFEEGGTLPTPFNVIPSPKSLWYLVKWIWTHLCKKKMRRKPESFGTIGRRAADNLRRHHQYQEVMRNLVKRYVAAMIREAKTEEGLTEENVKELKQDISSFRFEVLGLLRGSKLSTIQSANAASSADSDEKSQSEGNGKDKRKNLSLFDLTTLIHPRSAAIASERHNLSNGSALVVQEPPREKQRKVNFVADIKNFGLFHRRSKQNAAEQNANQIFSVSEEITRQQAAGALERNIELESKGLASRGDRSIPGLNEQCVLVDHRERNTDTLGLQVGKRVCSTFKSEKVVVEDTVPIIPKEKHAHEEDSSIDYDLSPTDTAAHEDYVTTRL

[6] = target: Short transient receptor potential channel 4 (Mus musculus) (UniProt Q9QUQ5); assay: inhibitors of mouse TRPC4 channel, confirmation, cell-based, second round, Fluo4, HEK293 TRPC4beta/mu-opioid, 1 µM (AID 2637;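 active = calcium signal ratio cut to more than 3 SD under the fully stimulated control mean yet still positive, in both repeats and the primary screen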); details: Fluo4 calcium flux, DAMGO, at 1 µM; hits give high values
[7] = target: Short transient receptor potential channel 4 (Mus musculus) (UniProt Q9QUQ5); assay: TRPC4 positive allosteric modulators, dose response, cell-based, HEK293 TRPC4/mu-opioid, Fluo-4 calcium, EC20 DAMGO (AID 434941;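 active = earlier screen potentiator hit that boosts the TRPC4 ion channel at some dose, with a dose response; inactive = no potentiation, no dose response, or not a prior hit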;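 also: calcium entry triggered by an EC20 dose of DAMGO at the co-expressed mu-opioid receptor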)
[8] = target: Short transient receptor potential channel 4 (Mus musculus) (UniProt Q9QUQ5); assay: mouse TRPC4 channel inhibitors, dose response, cell-based, HEK293 TRPC4/mu-opioid, Fluo-4 calcium (AID 434942;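 active = primary screen inhibitor hit that blocks the TRPC4 channel at some tested dose, yielding a dose curve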)
[9] = target: Short transient receptor potential channel 6 (Mus musculus) (UniProt Q61143); assay: inhibition of mouse TRPC6 channel, confirmation, selectivity assay for TRPC4 inhibitor project, cell-based, HEK293, membrane potential dye, duplicate (AID 434948;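 active = active in primary screen and both duplicates, each dropping signal beyond three positive-control SD with fluorescence still positive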); details: HEK293 TRPC6, membrane potential dye fluorescence, at 10 µM, stimulated with maximal-effect acetylcholine; hits give high values
Chain of Short transient receptor potential channel 6 (Mus musculus) (Q61143 whole entry, looked up): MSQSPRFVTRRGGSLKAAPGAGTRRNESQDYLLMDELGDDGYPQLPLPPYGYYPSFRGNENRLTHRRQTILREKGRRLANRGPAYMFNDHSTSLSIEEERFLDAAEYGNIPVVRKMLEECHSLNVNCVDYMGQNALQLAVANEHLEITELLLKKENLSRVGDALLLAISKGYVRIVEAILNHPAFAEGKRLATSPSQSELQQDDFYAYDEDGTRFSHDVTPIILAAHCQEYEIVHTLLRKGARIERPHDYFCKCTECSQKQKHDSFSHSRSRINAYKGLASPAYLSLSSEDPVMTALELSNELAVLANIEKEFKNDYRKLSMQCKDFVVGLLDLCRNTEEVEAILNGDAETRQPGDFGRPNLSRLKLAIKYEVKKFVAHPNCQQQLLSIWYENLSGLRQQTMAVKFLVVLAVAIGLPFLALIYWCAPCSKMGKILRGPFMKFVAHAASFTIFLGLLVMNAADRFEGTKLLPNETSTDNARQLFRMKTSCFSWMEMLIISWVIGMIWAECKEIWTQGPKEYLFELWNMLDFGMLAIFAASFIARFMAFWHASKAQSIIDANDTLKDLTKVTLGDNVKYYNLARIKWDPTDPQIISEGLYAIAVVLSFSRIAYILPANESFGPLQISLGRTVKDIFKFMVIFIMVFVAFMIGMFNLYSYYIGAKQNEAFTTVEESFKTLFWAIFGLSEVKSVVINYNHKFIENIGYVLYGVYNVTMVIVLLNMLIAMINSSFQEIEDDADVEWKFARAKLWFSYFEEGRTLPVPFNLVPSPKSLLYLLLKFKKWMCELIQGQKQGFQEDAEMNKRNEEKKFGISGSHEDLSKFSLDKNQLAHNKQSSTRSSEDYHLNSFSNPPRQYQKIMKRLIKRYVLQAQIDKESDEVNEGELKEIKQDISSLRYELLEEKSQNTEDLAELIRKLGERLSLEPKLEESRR

[10] = target: Short transient receptor potential channel 6 (Mus musculus) (UniProt Q61143); assay: activation of mouse TRPC6 channel, confirmation, selectivity assay for TRPC4 activator project, cell-based, HEK293, membrane potential dye, duplicate (AID 434950;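 active = membrane potential signal rise above negative control mean plus 3 SD in both duplicates, also active in the earlier TRPC4 screen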;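 as to activation: 0% = buffer only wells and 100% = acetylcholine maximal-effect wells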); details: HEK293 TRPC6, membrane potential fluorescence, at 10 µM; hits give high values
[11] = target: Short transient receptor potential channel 6 (Mus musculus) (UniProt Q61143); assay: TRPC6 potentiation by TRPC4 potentiator hits, confirmation, selectivity assay for TRPC4 potentiator project, HEK293 cells, membrane potential dye, duplicate (AID 434952;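 active = compound raising the membrane signal above positive-control mean plus 3 SD in both repeats, and a primary screen hit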); details: HEK293 TRPC6, membrane potential dye fluorescence, at 10 µM, maximal acetylcholine added after compound; hits give high values
[12] = target: Short transient receptor potential channel 4 (Mus musculus) (UniProt Q9QUQ5); assay: calcium flux activators in TRPC4/5HT1a cells, counter-screen for TRPC4 activator project, cell-based, second counter screen, HEK293 TRPC4/5HT1a, Fluo-4 (AID 434977); details: Fluo-4 calcium flux, at 10 µM; hits give high values;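 as to activation: plate controls were assay buffer for no effect and maximal serotonin response for full effect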
[13] = calcium flux inhibitors in TRPC4/5HT1a cells, confirmation, counter-screen for TRPC4 inhibitor project, cell-based, second counter screen, HEK293 TRPC4/5HT1a, Fluo-4 (AID 434978;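 active = primary screen active whose calcium signal fell more than 3 SD beyond the full-serotonin control mean in both duplicate plates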;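 also: serotonin given first at submaximal then at maximal dose after compound preincubation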); details: Fluo-4 calcium flux, at 10 µM, serotonin added to trigger calcium flux; hits give high values
[14] = test system: TRPC4 (mouse), co-expressed with 5HT1a in HEK293; assay: calcium flux potentiators in TRPC4/5HT1a cells, confirmation, counter-screen for TRPC4 potentiator project, cell-based, second counter screen, HEK293 TRPC4/5HT1a, Fluo-4 (AID 434979;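 active = signal rise over 3 SD above mean of control wells given weak agonist, in both repeats and first screen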); details: Fluo-4 calcium flux, at 10 µM, serotonin added at its EC20 dose; hits give high values
[15] = calcium flux activation in mu-opioid HEK293 cells, confirmation, counter-screen for TRPC4 activator project, cell-based, HEK293 mu-opioid receptor line (AID 449723;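 active = hit in primary screen, with calcium signal over 5 SD above buffer well mean in both duplicates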;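 also: counter screen cells carry the mu-opioid receptor alone and lack TRPC4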); details: Fluo-4 calcium fluorescence, at 10 µM; hits give high values
[16] = calcium flux enhancement in mu-opioid HEK293 cells, confirmation, counter-screen for TRPC4 allosteric potentiator project, cell-based, HEK293 mu-opioid receptor line (AID 449724;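 active = calcium signal rise more than 3 SD above the low-dose agonist control mean, in both duplicate plates and the primary screen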); details: Fluo-4 calcium flux, at 10 µM, compound added before EC20 DAMGO stimulus; hits give high values

Measured: activation

CCn1c(N)[n+](CC(=O)Nc2ccc(SC(F)F)cc2)c2ccccc21
active: [1] 200% | [12] 10.3%
inactive: [2] | [3] | [4] | [5] | [6] | [7] | [8] | [9] | [10] | [11] | [13] | [14] | [15] | [16]

Cc1cc(Cl)cc(C)c1OCCCCn1ccnc1
inactive: [2] | [3] | [4] | [5] | [6] | [7] | [8] | [9] | [11] | [13] | [14] | [15] | [16]
active: [1] 98% | [10] 42.5% | [12] 36.8%

CCN1CCN(c2ccc(S(=O)(=O)N3CCCCC3)cc2NC(=O)COc2ccccc2)CC1
inactive: [2] | [3] | [4] | [5] | [6] | [7] | [8] | [9] | [10] | [11] | [13] | [14] | [15] | [16]
active: [1] 157% | [12] 16.8%

COc1ccc(C2Nc3ccccc3C(=O)N2Cc2ccco2)cc1COc1ccc(NC(C)=O)cc1 (stereo unspecified)
active: [10] 29%
inactive: [1] | [2] | [3] | [4] | [5] | [6] | [7] | [8] | [9] | [11] | [12] | [13] | [14] | [15] | [16]

CN(C)CCCN(C(=O)c1ccc(S(=O)(=O)N(C)C2CCCCC2)cc1)c1nc2ccc(F)cc2s1
active: [1] 155% | [12] 5.36%
inactive: [2] | [3] | [4] | [5] | [6] | [7] | [8] | [9] | [10] | [11] | [13] | [14] | [15] | [16]

O=C(C1CCCN(Cc2ccccc2)C1)N1CCc2ccccc2C1 (stereo unspecified)
active: [1] 105% | [2] 94% | [10] 71% | [12] 40.5%
inactive: [3] | [4] | [5] | [6] | [7] | [8] | [9] | [11] | [13] | [14] | [15] | [16]

Cc1ccc(Cl)cc1NC(=O)CNCC(c1ccccc1)N(C)C (stereo unspecified)
active: [10] 47.5%
inactive: [1] | [2] | [3] | [4] | [5] | [6] | [7] | [8] | [9] | [11] | [12] | [13] | [14] | [15] | [16]

Cc1sc2ncnc(NCC(C)(C)N3CCOCC3)c2c1C
inactive: [3] | [4] | [5] | [6] | [7] | [8] | [9] | [10] | [11] | [13] | [14] | [15] | [16]
active: [1] 178% | [2] 109% | [12] 62.7%

Cc1ccccc1N(CC(=O)N/N=C/c1ccc(F)cc1)C(=O)c1ccccc1
inactive: [1] | [2] | [3] | [4] | [5] | [6] | [7] | [8] | [9] | [10] | [11] | [12] | [13] | [14] | [15] | [16]

Cc1ccccc1C(=O)NNC(=S)NC(=O)c1ccccc1
active: [1] 215% | [10] 43.5% | [12] 121% | [15] 72.9%
inactive: [2] | [3] | [4] | [5] | [6] | [7] | [8] | [9] | [11] | [13] | [14] | [16]

O=C(COc1ccc(Br)cc1CNC1CCCC1)Nc1ccccc1
inactive: [2] | [3] | [4] | [5] | [6] | [7] | [8] | [9] | [11] | [12] | [13] | [14] | [15] | [16]
active: [1] 175% | [10] 29.5%

CCOC(=O)C1(CCOc2ccccc2)CCN(Cc2ccc3c(c2)OCCO3)CC1
inactive: [1] | [2] | [3] | [4] | [5] | [6] | [7] | [8] | [9] | [11] | [12] | [13] | [14] | [15] | [16]
active: [10] 74.5%

CN(C)CCCN(C(=O)c1ccc(S(=O)(=O)N(C)Cc2ccccc2)cc1)c1nc2cc3c(cc2s1)OCO3
inactive: [1] | [2] | [3] | [4] | [5] | [6] | [7] | [8] | [9] | [10] | [11] | [12] | [13] | [14] | [15] | [16]

CCCCC(c1nnnn1CC1CCCO1)N1CCN(c2nc3ccccc3s2)CC1 (stereo unspecified)
inactive: [2] | [3] | [4] | [5] | [6] | [7] | [8] | [9] | [11] | [13] | [14] | [15] | [16]
active: [1] 88% | [10] 60.5% | [12] 12.7%

CN(C)CCN(C(=O)c1cccc2ccccc12)c1nc2cc3c(cc2s1)OCO3
inactive: [1] | [2] | [3] | [4] | [5] | [6] | [7] | [8] | [9] | [10] | [11] | [12] | [13] | [14] | [15] | [16]

CN(C)C(CNC(=O)Cc1cccc(C(F)(F)F)c1)c1ccco1 (stereo unspecified)
inactive: [2] | [3] | [4] | [5] | [6] | [7] | [8] | [9] | [11] | [12] | [13] | [14] | [15] | [16]
active: [1] 83% | [10] 29%
